68 compounds from ChEMBL document CHEMBL3988442, “University of Dundee, Small-Polar-MMV Screening Library” (2021) can be followed below.

Hit rate of the full screen: of about 69,000 compounds, about 1,000 (1.4%) showed an effect of 50% or more. What follows is part of a selection rich in strong results, with near analogues and random picks from the rest.

This assay concerns Leishmania donovani. Briefly: Leishmania intramacrophage assay. Format: functional, organism-based. Also on record: scale not given: in the data most compounds retested in dose-response had high values.

Consider `COc1cccc2c1OCC(NCCCOc1cccnc1)C2` (stereo not drawn), for which the “Percent Effect” value (30.3 µM, […]) turned out to be 0.7744%.

In the case of `O=C(O)C(F)(F)F.c1ncn(Cc2cn3c(n2)CN(CC2CCCC2)CC3)n1`, the “Percent Effect” value (30.3 µM, […]) is on record as -12.84%.

On to `CC(NCC1(N(C)C)CCOCC1)c1ccc(SC(F)F)cc1` (stereo not drawn), for which the “Percent Effect” value (30.3 µM, […]) is recorded as 43.5%.

For the compound `CCc1ccc(C(=O)N2CC(C(=O)NC(C)C)C3(CCOCC3)C2)cc1` (stereo not drawn), the “Percent Effect” value (30.3 µM, […]) stood at 20.17%.

On to `CN(C)C(=O)c1cnc2n1CCN(Cc1ccsc1)C2.O=C(O)C(F)(F)F`, for which the “Percent Effect” value (30.3 µM, […]) is 24.8%.

Consider `Cc1ccc(C(=O)NCC(C)Cn2cccn2)c(=O)[nH]1` (stereo not drawn), for which, for the setting “30.3 µM, […]”, the “Percent Effect” value stood at 5.92%.

Regarding `Cc1ccc(C(=O)OC(C)Cn2cccn2)c(=O)[nH]1` (stereo not drawn), the “Percent Effect” value (30.3 µM, […]) was 9.557%.

In the case of `Cc1ccc(C(=O)NC(C)Cn2cccn2)c(=O)[nH]1` (stereo not drawn), the “Percent Effect” value (30.3 µM, […]) is 61.08%.

In the case of `CCC(O)CN1CCN(C(=O)c2ccn(C)c(=O)c2)CC1` (stereo not drawn), the “Percent Effect” value (30 µM) stood at 25.79%.

For `CSCCC(Nc1nc(C)cc(C)n1)C(=O)NC(C)(C)CO` (stereo not drawn), where the note is “30.3 µM, […]”, the “Percent Effect” value is given as -4.466%.

On to `COC1CCCN(C(=O)Nc2nc(C)n(C)n2)C1` (stereo not drawn), for which, under “30 µM, 30.03 µM”, the “Percent Effect” value came out at 27.05%.

Turning to `O=C(NCCCN1CCc2ccccc2C1)c1cccnc1O`, the “Percent Effect” value (30 µM, 30.03 µM) came out at 26.46%.

Regarding `O=C(c1ccoc1)N(Cc1ccccn1)C1CC1`, the “Percent Effect” value (30.3 µM, […]) is -9.366%.

For the compound `O=C(c1ccoc1)N(Cc1cccnc1)C1CC1`, the “Percent Effect” value (30.3 µM, […]) is listed as 22.13%.

On to `O=C(c1ccoc1)N(Cc1ccncc1)C1CC1`, for which the “Percent Effect” value (30.3 µM, […]) turned out to be 53.31%.

With `CSc1ccc(-c2nc(CN3CCC(C(N)=O)CC3)c(C)o2)cc1`, under “30.3 µM, […]”, the “Percent Effect” value was -4.149%.

In the case of `CNC(=O)C1CCN(Cc2nc(-c3ccc(SC)cc3)oc2C)C1` (stereo not drawn), for the setting “30.3 µM, […]”, the “Percent Effect” value is 7.886%.

`CSc1ccc(-c2nc(CN3C[C@@H](C)NC[C@@H]3C)c(C)o2)cc1`: the “Percent Effect” value (30.3 µM, […]) is listed as 42.57%.

Turning to `CSc1ccc(-c2nc(CN3CCC(CN)C3)c(C)o2)cc1` (stereo not drawn), the “Percent Effect” value (30.3 µM, […]) was 98.64%.

Regarding `CSc1ccc(-c2nc(CN3CCNCC3C)c(C)o2)cc1` (stereo not drawn), for the setting “30.3 µM, […]”, the “Percent Effect” value is 81.77%.

With `CSc1ccc(-c2nc(CN3CCC(NC(C)=O)CC3)c(C)o2)cc1`, the “Percent Effect” value (30.3 µM, […]) is on record as 13.21%.

On to `CNS(=O)(=O)c1cc(C(=O)NC2COc3ccccc3C2)ccc1OC` (stereo not drawn), for which the “Percent Effect” value (30.3 µM, […]) is -9.324%.

`CN(C)C(=O)c1cccc(CCNc2ccccc2S(C)(=O)=O)c1`: the “Percent Effect” value (30.3 µM, […]) came to 7.886%.

As to `CN(Cc1cn(C2CCNCC2)nn1)CC1CCCO1` (stereo not drawn), the “Percent Effect” value (30.3 µM, […]) stood at 7.398%.

`CN(Cc1cn(CC2CCNCC2)nn1)CC1CCCCO1` (stereo not drawn): for the setting “30.3 µM, […]”, the “Percent Effect” value is recorded as -23.25%.

`CCN(Cc1cn(CC2CCNCC2)nn1)CC1CCCO1` (stereo not drawn): where the note is “30.3 µM, […]”, the “Percent Effect” value is reported as 62.19%.

Turning to `Cc1ccccc1-n1cc(-c2ccnc(N3CCCC(O)C3)n2)cn1` (stereo not drawn), where the note is “30.3 µM, […]”, the “Percent Effect” value was determined as 16.96%.

As to `COC[C@H]1CCCN1c1nccc(-c2cnn(-c3ccccc3C)c2)n1`, the “Percent Effect” value (30.3 µM, […]) stood at 41.43%.

As for `Cc1ccccc1-n1cc(-c2ccnc(N3CCCC(CN)C3)n2)cn1` (stereo not drawn), the “Percent Effect” value (30.3 µM, […]) is listed as 67.45%.

Regarding `COc1ccccc1N1CCN(Cc2nccc(OC)c2OC)CC1=O`, where the note is “30.3 µM, […]”, the “Percent Effect” value was -10.47%.

Regarding `CN(Cc1ccc2c(c1)OCO2)C(=O)c1ccc(C2CCCO2)s1` (stereo not drawn), the “Percent Effect” value (30.3 µM, […]) is recorded as -16.35%.

As for `CC1CCCN(CCCNC(=O)Cc2csc(-c3ccoc3)n2)C1` (stereo not drawn), the “Percent Effect” value (30.3 µM, […]) is on record as 9.746%.

Regarding `O=C(CCNc1ncccn1)NCc1ccc(Br)s1`, the “Percent Effect” value (30.3 µM, […]) was determined as 14.9%.

Regarding `Cc1nn(C)c2c(N(C)Cc3cccs3)nc(C3CC3)nc12`, the “Percent Effect” value (30.3 µM, […]) was 56.51%.

`Cc1nn(C)c(C)c1CN(C)c1nc(C2CC2)nc2c(C)nn(C)c12`: the “Percent Effect” value (30.3 µM, […]) is -21.06%.

Consider `Cc1nn(C)c2c(N(C)Cc3ccco3)nc(C3CC3)nc12`, for which, for the setting “30.3 µM, […]”, the “Percent Effect” value came out at 10.49%.

As to `CN1CCOC(CNCCOc2cccc(C#N)c2)C1` (stereo not drawn), the “Percent Effect” value (30.3 µM, […]) stood at 25.34%.

As to `Cn1cccc1C(=O)NCc1cn2c(n1)CN(CC1CCOC1)CC2` (stereo not drawn), the “Percent Effect” value (30.3 µM, […]) worked out at 22.42%.

`CC(C)CCN1CCN(C(=O)c2ccc(=O)[nH]n2)CC1`: the “Percent Effect” value (30.3 µM, […]) stood at 20.4%.

With `Cc1cc(NC(=O)CN2CCCC2c2noc(C(C)C)n2)on1` (stereo not drawn), the “Percent Effect” value (30 µM) was found to be 7.102%.

With `CC(=O)N1CCN(C(=O)Cn2ccc3c(Cl)cccc32)CC1`, the “Percent Effect” value (30.3 µM, […]) worked out at 1.884%.

`CN1CCN(C(=O)Cn2ccc3c(Cl)cccc32)CC1`: the “Percent Effect” value (30.3 µM, […]) turned out to be 54.77%.

As to `O=C(Cn1ccc2c(Cl)cccc21)N1CCCC1`, where the note is “30.3 µM, […]”, the “Percent Effect” value stood at 16.62%.

For the compound `Cc1cc(C)c(CNC(=O)N2CCN(c3ncccn3)CC2)c(=O)[nH]1`, for the setting “30 µM, 30.03 µM”, the “Percent Effect” value is listed as -5.034%.

For the compound `COCCN1CCC(NCc2cccc(C)c2)C1` (stereo not drawn), the “Percent Effect” value (30 µM) is 11.56%.

For the compound `CNS(=O)(=O)c1cccc(C(C)NCc2cccc(O)c2)c1` (stereo not drawn), the “Percent Effect” value (30.3 µM, […]) stood at 23.7%.

On to `COc1ccc(C(CN2CCN(C)CC2)Nc2ncccn2)cc1` (stereo not drawn), for which the “Percent Effect” value (30.3 µM, […]) is -7.981%.

With `COc1cccc(C(=O)N2CCN(CC(O)c3ccccc3)CC2)c1` (stereo not drawn), the “Percent Effect” value (30.3 µM, […]) is -2.836%.

Regarding `Cc1cccc(CNC(CN2CCN(C)CC2)c2ccccc2)c1` (stereo not drawn), the “Percent Effect” value (30 µM, 30.03 µM) is on record as 98.99%.

Take `O=C(C(CNCc1cccc(O)c1)c1ccccc1)N1CCOCC1` (stereo not drawn): the “Percent Effect” value (30.3 µM, […]) is 17.14%.

Take `Cc1cc(C)cc(CNC(c2ccccc2)c2nccn2C)c1` (stereo not drawn): where the note is “30 µM”, the “Percent Effect” value worked out at 35.61%.

In the case of `COc1cccc(CNC(CN2CCN(C)CC2)c2ccccc2)c1` (stereo not drawn), for the setting “30 µM, 30.03 µM”, the “Percent Effect” value worked out at 76.19%.

For the compound `O=C(c1nnn(-c2ccc(F)cc2)n1)N1CCC(O)CC1`, for the setting “30.3 µM, […]”, the “Percent Effect” value worked out at 1.215%.

For the compound `O=C(c1cn(CCN2CCCCC2)nn1)N1CCSCC1`, the “Percent Effect” value (30.3 µM, […]) turned out to be 25.8%.

Turning to `CC(O)CN1CC(C)(C)CN(C(=O)CCc2ccccc2)CC1=O` (stereo not drawn), the “Percent Effect” value (30.3 µM, […]) is given as -1.72%.

As to `O=C(CN1CCOC(Cn2cccn2)C1)NCCc1ccc(F)cc1` (stereo not drawn), the “Percent Effect” value (30 µM, 30.03 µM) is 1.853%.

In the case of `COCCn1c2c(ccc1=O)CCN(C(=O)Cc1ccsc1)CC2`, the “Percent Effect” value (30.3 µM, […]) is 55.32%.

Regarding `COCCn1c2c(ccc1=O)CCN(C(=O)Cc1cccs1)CC2`, the “Percent Effect” value (30.3 µM, […]) turned out to be 20.34%.

Take `O=C(Cc1ccsc1)N1CCc2ccc(=O)n(CC3CC3)c2CC1`: where the note is “30.3 µM, […]”, the “Percent Effect” value worked out at 10.53%.

As to `O=C(O)c1cccc(S(=O)(=O)N2CCOc3ccccc32)c1`, the “Percent Effect” value (30 µM) was 14.21%.

Regarding `COc1cc2c(cc1C1CC(=O)NCc3nc(N(C)C)sc31)CCC2` (stereo not drawn), the “Percent Effect” value (30.3 µM, […]) is given as 11.87%.

On to `COc1ccc(C(C)C)cc1C1CC(=O)NCc2nc(N(C)C)sc21` (stereo not drawn), for which the “Percent Effect” value (30.3 µM, […]) came out at 60.09%.

In the case of `COc1ccc(C2CC(=O)NCc3nc(N(C)C)sc32)c(O)c1` (stereo not drawn), the “Percent Effect” value (30.3 µM, […]) came out at 16.16%.

Turning to `C[C@@H]1CN(C2CCN(c3ccccc3)CC2)CC[C@@]1(O)C1CCOCC1`, the “Percent Effect” value (30.3 µM, […]) is 22.22%.

As to `C[C@@H]1CN(C2Cc3ccccc3C2)CC[C@@]1(O)C1CCOCC1`, the “Percent Effect” value (30.3 µM, […]) amounted to 63.81%.

Turning to `C[C@@H]1CN(C2CCCCC2)CC[C@@]1(O)C1CCOCC1`, the “Percent Effect” value (30.3 µM, […]) is -0.4391%.

Turning to `CN(C)C(=O)NC1COC2(CCN(Cc3nccn3C)CC2)C1` (stereo not drawn), for the setting “30 µM, 30.03 µM”, the “Percent Effect” value came to 3.872%.

With `c1cnnc(N2CCCC2CNCc2nc(-c3ccoc3)no2)c1` (stereo not drawn), the “Percent Effect” value (30 µM) is 14.13%.
